Reference: PubChem BioAssay (NCI)
This is part of a sample that, as a whole, favours compounds with a hit. Of some 83,000 tested, about 20% had one in any assay.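 96-well plates, one dose, 48 hours. Percent growth reported; active if below 10.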 Calls of active or inactive are those of the source.

Experiments:
Experiment in all cases: NCI-60 one-dose screen, 48 h (100 = growth as untreated, 0 = no growth, -100 = all killed)
Settings in all cases: 10 µM
[1] = test system: SR leukemia
[2] = test system: RPMI-8226 leukemia
[3] = test system: OVCAR-8 ovarian
[4] = test system: OVCAR-5 ovarian
[5] = test system: OVCAR-4 ovarian
[6] = test system: SK-OV-3 ovarian
[7] = test system: IGROV1 ovarian
[8] = test system: OVCAR-3 ovarian
[9] = test system: HS 578T breast
[10] = test system: NCI/ADR-RES ovarian

Measured: growth

CCc1ccc(-c2ccc(-n3nc(C)c4c(N)nc(Cc5ccccc5)nc43)cc2)cc1
inactive: [1] 21.2% | [2] 86% | [3] 32.3% | [4] 73.5% | [5] 63.9% | [6] 62.8% | [7] 68% | [8] 80% | [9] 57.6% | [10] 38.4%

Brc1ccc2c(c1)-c1ccccc1C1=NCCN12
active: [1] -0.353% | [2] 1.99% | [3] -11.3% | [4] -8.25% | [5] 0.91% | [6] -3.44% | [8] -32.7% | [10] -18%
inactive: [7] 27.1% | [9] 37%

COc1ccc(/C=C2\CCCC3=C2NC(N)=NC3c2ccc(OC)cc2)cc1 (stereo not given)
inactive: [1] 81.9% | [2] 57.7% | [3] 95.8% | [4] 103% | [5] 72.8% | [6] 78.3% | [7] 99.7% | [8] 102% | [9] 112% | [10] 90.8%

COC1OC(COS(=O)OC)C(O)C(O)C1OS(=O)OC (stereo not given)
inactive: [1] 80% | [2] 99.7% | [3] 114% | [4] 90.5% | [5] 116% | [6] 104% | [7] 97.7% | [8] 106% | [9] 102% | [10] 98.1%

Cc1ccc(NCCNCC(C)(C)O)c2c(=O)c3ccc(Cl)cc3sc12
active: [1] -31.2% | [2] -12.9% | [8] -13.4%
inactive: [3] 32.2% | [4] 59.9% | [5] 62.5% | [6] 79.1% | [7] 29.8% | [9] 50.4% | [10] 45.9%

COc1cc(-c2csc(NC(=O)Nc3cc(C(F)(F)F)cc(C(F)(F)F)c3)n2)cc(OC)c1OC
inactive: [1] 16.5% | [3] 19.4% | [4] 30.4% | [5] 21.1% | [7] 35.1% | [9] 31.2% | [10] 10.4%
active: [2] -6.92% | [6] 0.491% | [8] -3.97%

CC(C)(C)OC(=O)N1CCc2c(sc3ncnc(N/N=C/c4cccc5ccccc45)c23)C1
inactive: [1] 24.1% | [3] 27.6% | [4] 31.8% | [5] 33.4% | [6] 37% | [7] 26.9% | [8] 46.4% | [9] 17.2%
active: [2] 2.4% | [10] 8.76%

OC(CNc1ccnc2cc(Cl)ccc12)CNC1CCCCC1 (stereo not given)
inactive: [1] 23.1% | [2] 65% | [3] 87.9% | [4] 87.4% | [5] 76% | [6] 85.1% | [7] 103% | [8] 89.4% | [9] 83.8% | [10] 90.7%

O=S(=O)(Oc1ccc(-c2ccc3sccc3c2)cc1)c1ccc(F)cc1
inactive: [1] 86.3% | [2] 96.4% | [3] 106% | [4] 102% | [5] 100% | [6] 107% | [7] 104% | [8] 110% | [9] 112% | [10] 95.8%

C[C@H]1[C@H](OC(=O)CCC(=O)O)O[C@@H]2O[C@]3(C)CC[C@H]4[C@H](C)CC[C@@H]1[C@@]24OO3
inactive: [2] 25.8% | [3] 23.4% | [4] 44.3% | [5] 37.6% | [6] 92.9% | [7] 54.5% | [8] 30.8% | [9] 47.2% | [10] 23.6%
active: [1] -2.25%

Cc1ccc2nc(Cl)c(-c3nc4ccccc4o3)cc2c1
inactive: [1] 88.6% | [2] 97.8% | [3] 99.4% | [4] 97.8% | [5] 99.3% | [6] 104% | [7] 79.2% | [8] 98.3% | [9] 98.6% | [10] 89.4%

Clc1ccc(/C=C2\CCCC3C2=Nc2ccccc2NC3c2ccc(Cl)cc2)cc1 (stereo not given)
inactive: [1] 21.5% | [3] 65.8% | [4] 93.8% | [5] 79.5% | [6] 70.9% | [7] 83.1% | [8] 67% | [9] 102% | [10] 99.4%
active: [2] -16%

COc1ccc(-c2n[nH]nc2-c2cc(OC)c(OC)c(OC)c2)cc1
inactive: [3] 21.8% | [4] 43.3% | [5] 35.4% | [6] 48.6% | [9] 12.2%
active: [1] 7.33% | [2] 4.71% | [7] 4.66% | [8] -33.3% | [10] -28.8%

Cc1ccc(S(=O)(=O)N/N=C2\CCCc3ccccc32)cc1
inactive: [1] 110% | [2] 94.3% | [3] 95.2% | [4] 90% | [5] 95.8% | [6] 111% | [7] 113% | [8] 113% | [9] 95% | [10] 96.7%

CCC1NC(=O)c2cc(S(N)(=O)=O)c(Cl)cc2N1 (stereo not given)
inactive: [1] 103% | [2] 109% | [3] 100% | [4] 105% | [5] 130% | [6] 118% | [7] 120% | [8] 126% | [9] 112% | [10] 108%

CCOC(=O)C(C)(c1ccccc1)c1ccccc1
inactive: [1] 100% | [2] 101% | [3] 105% | [4] 107% | [5] 111% | [6] 98.9% | [7] 106% | [8] 107% | [9] 111% | [10] 106%

O=C(CC(CC(=O)c1ccccc1)c1ccccc1O)c1ccccc1
inactive: [1] 92.9% | [2] 85.2% | [3] 95.9% | [4] 96.9% | [5] 91.2% | [6] 94.5% | [7] 101% | [8] 94.3% | [9] 86.6% | [10] 92.1%

Cc1n[nH]c(C)c1N=Nc1cccc2c1C(=O)c1ccccc1C2=O
inactive: [1] 91.4% | [2] 104% | [3] 91.3% | [4] 91.8% | [5] 89.5% | [6] 93.6% | [7] 84.1% | [8] 106% | [9] 96.7% | [10] 89.1%

COc1cccc(C2C(C#N)=C(N)Oc3cc(N)ccc32)c1 (stereo not given)
inactive: [1] 14.4% | [2] 19.6% | [3] 30.7% | [4] 40.6% | [5] 43.8% | [6] 48.9% | [7] 32.4% | [9] 22.1%
active: [8] -26.5% | [10] -7.69%

O=S(=O)(O)c1ccc(Cl)cc1
inactive: [1] 92.5% | [2] 102% | [3] 101% | [4] 103% | [5] 114% | [6] 92.6% | [7] 103% | [8] 103% | [9] 101% | [10] 99%

O=C(/C=C/c1cccc(B(O)O)c1)c1cccc(B(O)O)c1
inactive: [2] 48.2% | [5] 53.9% | [7] 26.7% | [9] 16.9%
active: [1] 3.2% | [3] -12.2% | [4] -12% | [6] 3.23% | [8] -28.2% | [10] 8.08%

OCC1OC2C(NC(=S)N2c2ccccc2)C(O)C1O (stereo not given)
inactive: [1] 95.6% | [2] 97.1% | [3] 97.2% | [4] 105% | [5] 110% | [6] 105% | [7] 121% | [8] 102% | [9] 88% | [10] 105%

COc1cc2cc(Oc3ccc(NC(=O)Nc4ccc(Cl)c(C(F)(F)F)c4)cc3)c(C)nc2cc1OC
inactive: [4] 18% | [5] 17.1%
active: [1] -32.5% | [2] -26.4% | [3] 7.34% | [6] -4.09% | [7] -7.69% | [8] -27.3% | [9] 2.5% | [10] 2.01%

CC[C@@H](C(=O)[C@@H](C)[C@@H](O)[C@H](C)[C@@H]1O[C@@H]([C@@H](CC)C(=O)O)CC[C@@H]1C)C1O[C@]2(C=CC(=O)[C@]3(CC[C@@](C)([C@H]4CC[C@](O)(CC)[C@H](C)O4)O3)O2)[C@H](C)C[C@@H]1C (stereo not given in full)
inactive: [1] 31.3% | [3] 44.4% | [4] 56.1% | [5] 47.7% | [6] 69.1% | [7] 48.4% | [8] 27.2% | [9] 30.6% | [10] 40%
active: [2] 4.99%

O=C(O)c1cn(C2CC2)c2cc(N3CCN(C(=O)c4cc(-c5ccc(Cl)cc5)nc5ccccc45)CC3)c(F)cc2c1=O
inactive: [1] 47.4% | [2] 81.8% | [3] 89.9% | [4] 98.2% | [5] 98.6% | [6] 77.9% | [7] 51.4% | [8] 100% | [9] 94% | [10] 98.9%

COc1ccc(Nc2cnc3cc(NS(=O)(=O)c4ccc(C)cc4)ccc3n2)cc1
inactive: [1] 30% | [2] 106% | [3] 82.1% | [4] 95.9% | [5] 86.5% | [6] 88% | [7] 65.5% | [8] 79.8% | [9] 82.7% | [10] 73.1%
